What was measured:
Assay in all cases: thermal shift delta Tm vs DMSO control; higher = stronger stabilization (binding)
Details in all cases: 12.5 µM; protein concentration 2 µM
[1] = test system: LOC_OS01G01410-cb001
Procedure, shortened: (§1)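 The melting temperature shift given here is a triplicate mean, measured against protein that received only DMSO. Melting temperatures came from Boltzmann fits of differential scanning fluorimetry data on E. coli-expressed, purified rice kinase domain constructs. Each 19.5 μl well contained 2 μM kinase, 100 mM potassium phosphate pH 7.5, 150 mM NaCl, 10% glycerol, 5 × SYPRO Orange and compound in DMSO. Plates were scanned from 25°C to 95°C at 0.05°C/s.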

[2] = test system: LOC_OS01G02750-cb003
Procedure, shortened: as §1

[3] = test system: LOC_OS01G10900-cb004
Procedure, shortened: as §1

[4] = test system: LOC_OS01G13800-cb001
Procedure, shortened: as §1

[5] = test system: LOC_OS01G14860-cb001
Procedure, shortened: as §1

[6] = test system: LOC_OS01G21960-cb002
Procedure, shortened: as §1

[7] = test system: LOC_OS01G39600-cb002
Procedure, shortened: as §1

[8] = test system: LOC_OS01G48390-cb002
Procedure, shortened: as §1

[9] = test system: LOC_OS01G51400-cb002
Procedure, shortened: as §1

[10] = test system: T1, LOC_OS01G52050-cb004
T1 sequence (whole entry): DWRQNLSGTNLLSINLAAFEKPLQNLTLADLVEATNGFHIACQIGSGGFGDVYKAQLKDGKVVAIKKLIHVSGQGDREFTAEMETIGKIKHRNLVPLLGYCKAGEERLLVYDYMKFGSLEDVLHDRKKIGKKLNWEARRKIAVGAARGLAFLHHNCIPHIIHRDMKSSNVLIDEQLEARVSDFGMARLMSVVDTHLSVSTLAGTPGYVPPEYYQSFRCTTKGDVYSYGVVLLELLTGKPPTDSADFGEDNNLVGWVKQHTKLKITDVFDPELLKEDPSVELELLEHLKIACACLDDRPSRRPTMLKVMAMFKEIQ
Procedure, shortened: as §1

SMILES	thermal shift delta Tm [1]	thermal shift delta Tm [2]	thermal shift delta Tm [3]	thermal shift delta Tm [4]	thermal shift delta Tm [5]	thermal shift delta Tm [6]	thermal shift delta Tm [7]	thermal shift delta Tm [8]	thermal shift delta Tm [9]	thermal shift delta Tm [10]
COc1cc(OC)c(C=C2C(=O)Nc3ccccc32)c(OC)c1	0.16 °C	0.24 °C	1.24 °C	0.46 °C	0.32 °C	0.88 °C	0.01 °C	0.22 °C	0.14 °C	-0.14 °C
COc1cc2/c(=N/c3ccc(Br)cc3F)nc[nH]c2cc1OCC1CCN(C)CC1 [Vandetanib (ZD6474)]	1.05 °C	-0.06 °C	0.86 °C	-0.25 °C	0.15 °C	0.02 °C	0.47 °C	1.67 °C	0.15 °C	1.36 °C
Cc1cc(C(=O)Nc2nc3cccc(Cl)c3n2[C@@H]2CCCCN(C(=O)/C=C/CN(C)C)C2)ccn1 [Nazartinib (EGF816, NVS-816)]	1.02 °C	1.36 °C	1.4 °C	0.82 °C	1.27 °C	1.25 °C	0.83 °C	0.78 °C	0.04 °C	0.96 °C
NC[C@@](O)(c1ccc(Cl)cc1)c1ccc(-c2cn[nH]c2)cc1	0.04 °C	1.13 °C	0.24 °C	0.5 °C	0.53 °C	1.22 °C	-0.16 °C	1.06 °C	0.36 °C	0.51 °C
Cn1c2ccccc2c2c3c(c4c5ccccc5n(CCC#N)c4c21)CNC3=O	2.6 °C	2.74 °C	0.09 °C	1.15 °C	4.78 °C	2.78 °C	3.54 °C	1.96 °C	0.8 °C	3.9 °C
Cc1ncc(CCCN(C)C)cc1Nc1ncc2c(n1)-c1ccc(C(F)(F)F)cc1NC(=S)C2	0.62 °C	1.24 °C	-0.4 °C	0.18 °C	0.59 °C	0.78 °C	-0.18 °C	1.07 °C	0.38 °C	1.48 °C
CO[C@H]1C[C@@H]2CC[C@@H](C)[C@@](O)(O2)C(=O)C(=O)N2CCCC[C@H]2C(=O)O[C@H]([C@H](C)C[C@@H]2CC[C@@H](OP(C)(C)=O)[C@H](OC)C2)CC(=O)[C@H](C)/C=C(\C)[C@@H](O)[C@@H](OC)C(=O)[C@H](C)C[C@H](C)/C=C/C=C/C=C/1C [Ridaforolimus (Deforolimus, MK-8669)]	0.73 °C	-1.9 °C	0.47 °C	0.18 °C	0.16 °C	0.07 °C	-0.26 °C	0.54 °C	-0.09 °C	0.11 °C
CCN1/C(=C/C(C)=O)Sc2ccc(OC)cc21	0.21 °C	0.62 °C	0.24 °C	0.6 °C	1.92 °C	1.17 °C	-0.62 °C	0.54 °C	0.02 °C	-0.01 °C
Cc1ccc(NC(=O)c2cccc(N(C)C)c2)cc1NC(=O)c1ccc(O)cc1	0.45 °C	0.15 °C	0.12 °C	0.36 °C	0.44 °C	0.92 °C	-0.01 °C	0.9 °C	0.37 °C	0.36 °C
COc1cc2ncnc(Nc3ccc(O)c(Br)c3)c2cc1OC	1.47 °C	-0.02 °C	0.65 °C	-0.02 °C	0.9 °C	0.93 °C	-1.06 °C	3 °C	0.29 °C	1.31 °C

— the supplement of paper PMC9694430
